From PubChem BioAssay (NCATS)
Values joined by “and” are separate entries in the source; they are usually repeats but may differ in a detail not shown here. Equal values may be shown once. Results filed as inconclusive are left out. A structure can be active in one record and inactive in another. Active and inactive are the calls of the source. Unless noted, calls come from the whole dose curve; as a rule, active = well fitted curve in the direction sought with a large enough effect; inconclusive = small, poorly fitted or top-dose-only effect, or another doubt; inactive = no such curve, though single readings can be large; an effect the other way counts as inactive or inconclusive.

Tests used:
[1] = molecular target: Guanidinoacetate N-methyltransferase (Homo sapiens) (UniProt Q14353); assay: Confirmatory Screen for Target Class Profiling of Small Molecule Inhibitors of Methyltransferases (AID 1745852; calls by dose curve; note: potency is the fitted concentration of half-maximal effect; for activity change, negative = inhibition: % is set by controls: 0 for no effect and ±100 for the full control effect); conditions: MTase-Glo luminescence, SAH detection, recombinant enzyme; activity change, negative = inhibition: at 57.3 µM (top of the series) unless noted
[2] = molecular target: Nicotinamide N-methyltransferase (Homo sapiens) (UniProt P40261); assay: as above; conditions: MTase-Glo luminescence, SAH detection, recombinant enzyme; measured here: NNMT max response; stronger effect = lower value
[3] = molecular target: Phenylethanolamine N-methyltransferase (Homo sapiens) (UniProt P11086); assay: as above; conditions: MTase-Glo luminescence, SAH detection, recombinant enzyme; measured here: PNMT max response; stronger effect = lower value
[4] = molecular target: Glutathione peroxidase 1 (Homo sapiens) (UniProt P07203); assay: Primary qHTS Assay for Inhibitors of Recombinant Selenoprotein Glutathione Peroxidase 1 (GPX1) (AID 1845191); note: nearly all actives have a fitted effect of over 65% in size; note: potency is the fitted concentration of half-maximal effect
Summary of the method: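 GR-coupled readout: NADPH consumption tracked by fluorescence, ex 340/em 450 nm, at t=0 and after 15 min at RT. Final mix 10 nM GPX1, 1 mM GSH, 0.5 mM CHP, 0.5 mM NADPH, 100 nM GR, 0.01% BSA, following 30 min enzyme–compound preincubation.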

[5] = molecular target: Phospholipid hydroperoxide glutathione peroxidase GPX4 (Homo sapiens) (UniProt P36969); assay: Primary qHTS Assay for Inhibitors of Recombinant Selenoprotein Glutathione Peroxidase 4 (GPX4) (AID 1845192); note: nearly all actives have a fitted effect of over 65% in size; note: potency is the fitted concentration of half-maximal effect; for activity change, negative = inhibition: % is set by controls: 0 for no effect and ±100 for the full control effect
Summary of the method: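 Steps: GPX4 plus compound, 30 min RT; add GR/GSH/NADPH master mix; start with cumene hydroperoxide; read 340/450 nm fluorescence at 0 and 15 min. Finals were 200 nM GPX4, 1 mM GSH, 0.5 mM CHP, 0.5 mM NADPH, 100 nM GR.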

[6] = molecular target: Luciferin 4-monooxygenase (Photinus pyralis) (UniProt P08659); assay: Primary firefly luciferase (FLuc) qHTS assay for identification of artifact compounds. (AID 1845220); note: nearly all actives have a fitted effect of over 60% in size;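 for activity change, negative = inhibition: plate controls were DMSO vehicle for no effect and no enzyme for full effect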
Summary of the method: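 Titrated compounds were incubated 15 min at RT, protected from light, with luciferin and ATP at 10 uM; reaction started with 10 nM FLuc, luminescence imaged at 5 min, and concentration-response fitted by Hill equation.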

[7] = tested on: Nanoluciferase (engineered Oplophorus gracilirostris luciferase); assay: Primary Nanoluciferase (NLuc) qHTS assay for identification of artifact compounds. (AID 1845222);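 note: NLuc secreted into diluted conditioned medium of S16 cells; 0% = DMSO and -100% = no enzyme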
Summary of the method: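 qHTS format, against NLuc in S16 cell-conditioned medium. Nano-Glo substrate 1:100 was added after 15 min at room temperature. Luminescence was taken after a further 5 min.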

[8] = Primary redox qHTS assay for identification of artifact compounds. (AID 1845223)
Summary of the method: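 Redox-cycling detection via DTT (250 uM final) oxidation coupled to Amplex Red (25 uM)/HRP (250 mU/mL) in HBSS. 15 min preincubation plus 30 min after DTT, room temperature. Ex/Em 525/598 nm; 4-parameter Hill fit against DMSO and 10 uM DA3003.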

[9] = Quantitative High-Throughput drug screen in 47 multiple myeloma cell lines against the NCATS MIPE library collection: FR4_PLB cell viability assay (AID 1918924; note: nearly all actives have a fitted effect of over 35% in size; note: potency is the fitted concentration of half-maximal effect)
Summary of the method: (§1)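 Steps: seed 500 cells per well; pin-transfer MIPE 4.0 library; incubate 48 h at 37C, 5% CO2, humidified; add CellTiter-Glo, 5 min room temperature; read luminescence.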

[10] = Quantitative High-Throughput drug screen in 47 multiple myeloma cell lines against the NCATS MIPE library collection: Delta47_JCRB cell viability assay (AID 1918925; note: nearly all actives have a fitted effect of over 45% in size; note: potency is the fitted concentration of half-maximal effect)
Summary of the method: (§2)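 Luminescent ATP measurement with CellTiter-Glo gives viability, scaled between DMSO-only wells (100%) and media-only wells (0%). Cells, 500 per well, faced library compounds for 48 hours at 37C.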

[11] = Quantitative High-Throughput drug screen in 47 multiple myeloma cell lines against the NCATS MIPE library collection: EJM_DSMZ cell viability assay (AID 1918926; note: potency is the fitted concentration of half-maximal effect; nearly all actives have a fitted effect of over 30% in size)
Summary of the method: as §2

[12] = Quantitative High-Throughput drug screen in 47 multiple myeloma cell lines against the NCATS MIPE library collection: AMO1_DSMZ cell viability assay (AID 1918927; note: nearly all actives have a fitted effect of over 30% in size; note: potency is the fitted concentration of half-maximal effect)
Summary of the method: as §2

[13] = Quantitative High-Throughput drug screen in 47 multiple myeloma cell lines against the NCATS MIPE library collection: ARP1_JJKsccF8 cell viability assay (AID 1918928; note: nearly all actives have a fitted effect of over 40% in size; note: potency is the fitted concentration of half-maximal effect)
Summary of the method: (§3)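 500 cells/well; MIPE 4.0 library pinned in; 48 h, 37 °C, 5% CO2; CellTiter-Glo ATP luminescence. Controls: DMSO = 100% viability, medium only = 0%.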

[14] = Quantitative High-Throughput drug screen in 47 multiple myeloma cell lines against the NCATS MIPE library collection: ARD_JJKsccE7 cell viability assay (AID 1918929; note: potency is the fitted concentration of half-maximal effect)
Summary of the method: as §2

[15] = Quantitative High-Throughput drug screen in 47 multiple myeloma cell lines against the NCATS MIPE library collection: Karpas620_DSMZ cell viability assay (AID 1918959); note: nearly all actives have a fitted effect of over 30% in size; note: potency is the fitted concentration of half-maximal effect
Summary of the method: as §1

[16] = Quantitative High-Throughput drug screen in 47 multiple myeloma cell lines against the NCATS MIPE library collection: KMM1_JCRB cell viability assay (AID 1918960); note: nearly all actives have a fitted effect of over 30% in size; note: potency is the fitted concentration of half-maximal effect
Summary of the method: as §3

[17] = Primary fluorescence-based thiol-reactive (MSTI) qHTS assay for identification of artifact compounds. (AID 1845221); note: nearly all actives have a fitted effect of over 65% in size; note: potency is the fitted concentration of half-maximal effect
Summary of the method: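 First, 4 uM MSTI in 2% DMSO/PBS pH 7.4 was dispensed; next, compounds were added; then plates sat 1 h at room temperature without light. Finally, emission at 598 nm was recorded.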

[18] = NCATS anti-infectives library activity on the primary C. elegans qHTS viability assay (AID 1745855; calls by dose curve)
Summary of the method: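 Titration-based screen in worms: eggs hatched overnight in M9, L1 larvae fed TOP10 capsules in S medium with compound, incubated 21 °C for 7 days; fluorescent objects gated by size and intensity at days 0, 3 and 7.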

Phospholipid hydroperoxide glutathione peroxidase GPX4 (Homo sapiens), sequence (P36969 whole entry, looked up): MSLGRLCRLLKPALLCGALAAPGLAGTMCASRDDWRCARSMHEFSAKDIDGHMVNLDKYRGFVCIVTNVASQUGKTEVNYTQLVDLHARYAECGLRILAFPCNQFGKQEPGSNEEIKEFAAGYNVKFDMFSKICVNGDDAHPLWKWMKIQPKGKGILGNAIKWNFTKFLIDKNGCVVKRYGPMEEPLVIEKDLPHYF
Phenylethanolamine N-methyltransferase (Homo sapiens), sequence (P11086 whole entry, looked up): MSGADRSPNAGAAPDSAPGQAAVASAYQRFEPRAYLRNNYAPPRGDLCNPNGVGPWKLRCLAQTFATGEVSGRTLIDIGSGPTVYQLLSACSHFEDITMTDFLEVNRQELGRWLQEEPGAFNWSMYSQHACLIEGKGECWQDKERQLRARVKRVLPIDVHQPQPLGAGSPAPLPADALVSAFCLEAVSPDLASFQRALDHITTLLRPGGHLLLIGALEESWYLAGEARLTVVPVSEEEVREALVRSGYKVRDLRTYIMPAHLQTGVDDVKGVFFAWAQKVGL
Glutathione peroxidase 1 (Homo sapiens), sequence (P07203 whole entry, looked up): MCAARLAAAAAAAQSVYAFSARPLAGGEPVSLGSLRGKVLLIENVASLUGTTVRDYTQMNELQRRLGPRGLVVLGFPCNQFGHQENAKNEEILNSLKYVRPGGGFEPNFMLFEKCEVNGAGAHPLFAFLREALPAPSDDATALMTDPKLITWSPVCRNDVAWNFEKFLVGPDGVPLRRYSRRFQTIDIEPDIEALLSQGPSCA
Nicotinamide N-methyltransferase (Homo sapiens), sequence (P40261 whole entry, looked up): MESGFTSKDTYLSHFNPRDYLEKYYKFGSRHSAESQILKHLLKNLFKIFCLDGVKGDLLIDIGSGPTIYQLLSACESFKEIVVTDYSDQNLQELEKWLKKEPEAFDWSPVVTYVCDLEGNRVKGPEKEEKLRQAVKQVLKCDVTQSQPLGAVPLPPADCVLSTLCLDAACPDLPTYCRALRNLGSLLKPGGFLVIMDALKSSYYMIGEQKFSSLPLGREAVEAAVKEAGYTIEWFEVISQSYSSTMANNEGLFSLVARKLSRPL

Structure (SMILES) | Potency [1] | activity [2] | activity [3] | Potency [4] | Potency [5] | Potency [6] | Potency [7] | Potency [8] | Potency [9] | Potency [10] | Potency [11] | Potency [12] | Potency [13] | Potency [14] | Potency [15] | Potency [16] | activity change, negative = inhibition [1] | Potency [17] | Potency [18]
OCCCNc1cc(-c2ccnc(Nc3cccc(Cl)c3)n2)ccn1 | 10.8 µM (active) | -65.5% | -82.3% | inactive | inactive | inactive | inactive | inactive | 0.118 µM (active) | 0.0264 µM (active) | 0.118 µM (active) | 74.3 nM (active) | 0.105 µM (active) | 0.0743 µM (active) | 66.2 nM (active) | 0.0526 µM (active) |  |  | 
CCS(=O)(=O)c1cccc(-c2cc(C(=O)NC3CCN(C)CC3)c(C)c3[nH]c4ncc(C)cc4c23)c1 | 18.8 µM (active) | -55.9% and -55.5% | -15.8% and -17.5% | inactive | inactive | inactive |  | inactive | 2.35 µM (active) | 0.662 µM (active) | 2.64 µM (active) | 9350 nM (active) | 2.09 µM (active) | 3.32 µM (active) |  | 2.96 µM (active) | -3.37% |  | 
Nc1cccc(-c2cc3c(Oc4cccc(O)c4)ncnc3[nH]2)c1 | 30.4 µM (active) | -47.2% | -55.3% | inactive | inactive and 14.3 µM (active) | inactive | inactive | inactive | 14.8 µM (active) |  | 16.6 µM (active) |  | 20.9 µM (active) |  | inactive |  |  | 9.47 µM (active) | 
Nc1nccc(Oc2ccc(NC(=O)c3c[nH]cc(-c4ccc(F)cc4)c3=O)cc2F)c1Cl |  | -55.9% | -3% | inactive | inactive |  | inactive | inactive |  | 16.6 µM (active) | 5.9 µM (active) | 2350 nM (active) | 14.8 µM (active) | 6.62 µM (active) |  | 2.96 µM (active) | -6.18% | inactive | 
Cn1c(CNc2ccc(C(=N)N)cc2)nc2cc(C(=O)N(CCC(=O)O)c3ccccn3)ccc21 |  | -1.22% | -0.426% | inactive | inactive | inactive |  | inactive | inactive |  | 0.0006 µM (active) | inactive | inactive | inactive |  | inactive | 1.99% | inactive | 
Cc1ccc(C(N)=O)cc1Nc1nccc(-c2cn(C(C)C)c3cnccc23)n1 | 27.1 µM (active) | -53.8% | -56% | inactive | inactive | inactive | inactive | inactive | 9.35 µM (active) | 3.32 µM (active) | 7.43 µM (active) | 2640 nM (active) | 6.62 µM (active) | 3.72 µM (active) | 6620 nM (active) | 4.18 µM (active) |  | inactive | 
CC(C)c1cc(-c2n[nH]c(=O)n2-c2ccc3c(ccn3C)c2)c(O)cc1O | 30.4 µM (active) | -33.4% | -21.8% | inactive | inactive | inactive |  | inactive |  | 0.0332 µM (active) |  | 29.6 nM (active) | 0.0296 µM (active) | 0.0166 µM (active) |  | 0.0372 µM (active) |  | inactive | 
Cc1cc(Nc2cc(N3CCN(C)CC3)nc(Sc3ccc(NC(=O)C4CC4)cc3)n2)n[nH]1 |  | -2.46% | -1.21% | inactive | inactive | inactive |  |  |  | 3.72 µM (active) | 14.8 µM (active) | 372 nM (active) | 7.43 µM (active) |  | 33.2 nM (active) | 5.9 µM (active) | -2.28% | inactive | 
C=CCn1c(=O)c2cnc(Nc3ccc(N4CCN(C)CC4)cc3)nc2n1-c1cccc(C(C)(C)O)n1 |  | -8.48% | -20.6% | inactive | inactive | inactive | inactive | inactive |  | 0.418 µM (active) | 1.48 µM (active) | 590 nM (active) | 1.18 µM (active) |  |  | 0.332 µM (active) | -6.72% |  | 
O=C(O)c1ccc2c(c1)nc(Nc1cccc(Cl)c1)c1ccncc12 | 27.1 µM (active) | -53.1% | -66.6% | inactive | inactive | inactive |  | inactive | 5.26 µM (active) | 4.18 µM (active) | 9.35 µM (active) |  | 9.35 µM (active) | 8.33 µM (active) | 4180 nM (active) | 4.69 µM (active) |  |  | 
N#Cc1c(O)c2c(-c3ccc(-c4ccccc4O)cc3)csc2[nH]c1=O |  | -31.1% | -7.68% | 12.8 µM (active) and inactive | inactive | inactive |  |  |  | inactive |  |  | inactive | inactive | inactive | inactive | 0% | inactive | 
Cc1cc(Nc2nc(N[C@@H](C)c3ccc(F)cc3)c(C#N)cc2F)n[nH]1 |  | -35.7% | -6.34% | inactive | inactive | inactive | inactive | inactive |  | 2.96 µM (active) | 16.6 µM (active) | 235 nM (active) | 1.05 µM (active) | 0.332 µM (active) | 296 nM (active) | 1.87 µM (active) | 0% | inactive | inactive
